Rpn11 block – Rpn11 (human) deubiquitinase inhibition; O00487; actives 0.59% (n = 360,000); inhibition, % at 20 µM; human 26S proteasome, Ub4-pepOG fluorescence polarization; 20S core pre-blocked with epoxomicin;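 active = inhibition at 20 µM, scaled to each plate's controls, above about 33%, limit read from the data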
HNF4A DNA FP – change in binding of human HNF4 alpha to DNA; P41235; HNF4a-FITC DNA binding, fluorescence polarization, 1 h; activity change, % at 10 µM; actives 0.3% (n = 360,000); in the data active = activity change above about 30%, passing the limit was not always enough
Target sequence (P41235 whole entry, looked up): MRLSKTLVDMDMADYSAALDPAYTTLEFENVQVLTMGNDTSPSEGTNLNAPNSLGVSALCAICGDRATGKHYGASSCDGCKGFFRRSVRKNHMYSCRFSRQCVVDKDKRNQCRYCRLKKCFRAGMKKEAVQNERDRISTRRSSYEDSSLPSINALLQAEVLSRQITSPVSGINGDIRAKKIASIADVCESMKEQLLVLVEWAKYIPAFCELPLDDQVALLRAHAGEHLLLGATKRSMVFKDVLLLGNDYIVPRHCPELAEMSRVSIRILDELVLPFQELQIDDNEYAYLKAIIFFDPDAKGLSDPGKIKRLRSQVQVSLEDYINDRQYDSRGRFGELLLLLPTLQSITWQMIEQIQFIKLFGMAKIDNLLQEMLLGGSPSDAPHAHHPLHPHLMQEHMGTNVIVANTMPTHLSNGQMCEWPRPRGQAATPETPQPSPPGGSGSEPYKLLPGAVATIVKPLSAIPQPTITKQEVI
Myeloid diff 2 – promotes myeloid progenitor differentiation. AID 624256. actives 1% (n = 360,000). calls only at 10 µM. ER-HoxA9 myeloid progenitors, lysozyme-GFP differentiation, flow cytometry;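 active = normalized GFP-positive differentiation at or above the plate's own cutoff, the solvent-only control mean plus 3 SD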;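 also: cells exposed to compound for four days before flow analysis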
TPT1 inh – inhibitors of Candida albicans tRNA 2'-phosphotransferase TPT1 | recombinant caTPT1, FP RNA substrate dephosphorylation | inhibition, % at 5 µM | actives 0.81% (n = 300,000);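 active = inhibition above the mean of all tested compounds plus 3 SD, set per screening campaign, cut at about 24% in these data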;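 also: plate controls were DMSO alone for no effect and ferristatin control at 100 nM for full effect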
* hit, by the source's call; i = inactive; ? = inconclusive; · = no result given; + = active, no number. This is a sample that favours compounds with a hit; in the whole collection about 2.1% have one here.

SMILES	Rpn11 block	HNF4A DNA FP	Myeloid diff 2	TPT1 inh
CCOC(=O)NC(=O)CSc1ccc(S(=O)(=O)N(C)C2CCCCC2)cn1	-8	2	i	·
CCOC(=O)c1c(NC(=O)c2ccc(S(=O)(=O)N3CCOCC3)cc2)sc2c1CCN(C)C2	8	6	i	5
Cn1c(/C(C#N)=C/c2cccc(O)c2)nc2ccccc21	-1	-3	i	0
CS(=O)(=O)Nc1ccccc1C(=O)Nc1ccc2c(c1)OCCO2	-3	-3	+	1
COc1ccc(N(CC(=O)Nc2cccc(OC)c2)S(=O)(=O)c2c(C)nn(C)c2C)cc1	-5	2	i	-1
COC(=O)CCCc1nc2ccccc2s1	-1	2	i	-2
CC(=O)Nc1nonc1NC(=O)CSc1nc2ccccc2o1	1	7	+	-1
COc1cc2c3nnc(-c4ccc(F)cc4)c-3cn(Cc3cccc(F)c3)c2cc1OC	·	115*	i	5
COC(=O)c1c(NC(=O)CN2CCN(c3ncccn3)CC2)sc(C(N)=O)c1C	14	2	i	3
S=C1NCN(Cc2ccco2)CN1	-7	2	i	2
CC(C)(C)n1nnnc1CN(Cc1cccnc1)Cc1ccccc1Cl	-1	5	+	-4
CCCCC(=O)Nc1ccc(Cl)cn1	1	2	i	-3
CC(C)(C)c1ccc(N=C2SCC(=O)N2Cc2cccs2)cc1	3	2	i	5
O=C(CO)C(O)C(O)C(O)CO (configuration not stated)	-8	2	+	-3
CC(=O)CSc1nnc(Cc2ccc3c(c2)OCO3)o1	-5	-2	i	-3
O=S(=O)(/N=C(\c1ccccc1F)N1CCCCC1)c1ccccc1	-4	1	i	0
CCCOc1ccc(CNC(=O)c2ccc3c(c2)N(CC)CCS3)cc1	6	0	+	-5
CCOC(=O)N1CCN(C(=O)CCC(=O)c2ccc(OCC)cc2)CC1	-3	0	i	-1
CCC(C)[C@H](NC(=O)NCc1ccc(S(N)(=O)=O)cc1)C(=O)O (some centres not stated)	1	5	i	-2
Cc1ccc(C#N)c(SCC(=O)Nc2nccs2)n1	-2	2	i	0
CCCN1C(=O)/C(=C/c2c(NCCCOCC)nc3c(C)cccn3c2=O)SC1=S	78*	50*	+	·
O=[N+]([O-])c1ccc(Cl)c(/C=N/n2c(-c3ccncc3)n[nH]c2=S)c1	10	1	+	-4
Nc1nc(NCCCN2CCOCC2)nc(NCc2ccccc2)c1[N+](=O)[O-]	-4	0	i	-5
C=CCNC(=S)/N=c1/ccccn1C	-1	-6	i	-2
CCCc1nc2c(=O)n(C)c(=O)nc-2n(C)n1	10	157*	?	·
SMILES	Rpn11 block	HNF4A DNA FP	Myeloid diff 2	TPT1 inh
COCOCCn1cc(CN2CCS(=O)(=O)N(Cc3ccc(-c4ccc(Cl)nc4)cc3)C(CC(C)C)C2=O)nn1 (configuration not stated)	5	2	i	·
CCCN1C(=O)/C(=C\C=C2\N(CC)c3ccccc3C2(C)C)SC1=S	·	0	+	·
O=S(=O)(/N=C(/Nc1cccc2ccccc12)c1ccccc1)c1ccc(Br)cc1	-13	1	i	-3
COc1ccc(C(=O)NCC(=O)N2CCCC(C(F)(F)F)C2)cc1OC (configuration not stated)	0	4	i	0
CCOC(=O)c1ccc(NC(=O)Nc2ccc3c4c(cccc24)C(=O)N3CC)cc1	·	68*	i	5
CN(CC(=O)Nc1ccccc1Br)C(=O)c1ccc2c(=O)n3c(nc2c1)CCC3	-2	-4	i	·
CC(C)COC(=O)N1CCCCC1c1cc(C(=O)N2CCOCC2)no1 (configuration not stated)	2	-1	i	·
O=C(NCCc1ccccc1)c1cc(S(=O)(=O)N2CCOCC2)ccc1F	5	1	i	4
C[C@H](CO)N1C[C@H](C)[C@H](CN(C)S(=O)(=O)c2ccc3c(c2)OCCCO3)OCc2cnnn2CCCC1=O	-1	-2	i	·
COc1ccc(C)cc1NC(=O)c1nnn(Cc2cccc(C(F)(F)F)c2)c1N	-9	-2	+	-4
CCCCc1ccc(NC(=S)N2CCC(O)CC2)cc1	-5	0	+	-4
Cc1cccc(C(=O)NNC2=CC(=O)CC(C)(C)C2)c1O	0	3	i	5
NC(=O)CC(NC(=O)Cc1ccc(Br)cc1)c1ccc(NC2CCC2)c([N+](=O)[O-])c1 (configuration not stated)	2	10	i	-2
Cc1ccccc1NC(=O)c1ccc([N+](=O)[O-])o1	-6	0	i	0
O=C(O)CS(=O)(=O)c1ccc(C(F)(F)F)cn1	3	3	+	-2
COC(=O)[C@]12CCCCC=C1N(Cc1cccc3ccccc13)C(=O)[C@H](CC(=O)NCc1ccc(C)o1)C2	·	-3	i	·
O=C1N=C(N2CCOCC2)S/C1=C/c1cccs1	0	-2	+	-2
Cc1nonc1OCCCNc1ccc([N+](=O)[O-])cc1Cl	5	5	+	-2
O=C(Nc1cccc(-c2nc3ncccc3o2)c1)c1sc2ccccc2c1Cl	18	43*	i	8
Cc1cccc(Nc2c([N+](=O)[O-])ccc3nonc23)c1	5	3	i	1
CCOc1ccc(/C=C/C(=O)c2c(O)c3ccccc3oc2=O)cc1	4	3	i	6
CCOC(=O)c1c(C)[nH]c(C(=O)OCC(=O)N(CC)c2c(N)n(Cc3ccccc3)c(=O)[nH]c2=O)c1C	8	4	i	·
O=C(Cn1c(=O)sc2ccccc21)NCc1ccccn1	-4	7	+	-1
O=C(CNC(=S)NC(=O)c1ccc(Br)o1)c1ccccc1	-1	-3	+	-2
CC(=O)NCCc1ccc(O)cc1	0	-2	i	-4
SMILES	Rpn11 block	HNF4A DNA FP	Myeloid diff 2	TPT1 inh
N#CC1=C(c2ccc(-c3ccccc3)cc2)COC1=O	40*	8	i	17
CN=C1NC(C)(C)C2CCC(C)(CC2)S1	-14	-4	+	·
COc1ccccc1CNC(=O)CN(C)S(=O)(=O)c1ccc2c(c1)c(=O)n(C)c(=O)n2C	-5	1	i	-2
O=C(Nc1ccc2nc(-c3cccs3)c(-c3cccs3)nc2c1)NC1CC1	37*	19	i	10
COc1c2ccoc2nc2c(OC)c(OC[C@@H](O)C(C)(C)O)ccc12	-5	-1	i	-3
CC(=O)c1c(N2CCN(C)CC2)[nH]c(-c2ccccc2)nc1=S	23	12	+	-2
Cc1ccc(S(=O)(=O)N2CCCN(c3nc4cc(C)ccc4cc3C#N)CC2)cc1	27	28	+	18
OC(c1ccc(F)c(F)c1)c1nc(-c2cccc(F)c2)cs1 (configuration not stated)	-1	0	i	·
